PubChem BioAssay (NCI)
The panel holds about 83,000 compounds, 20% with a hit somewhere; the sample as a whole holds those more often.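 Values shown are percent growth following 48 h exposure of cells in 96-well plates to a single concentration of compound; below 10 was considered active.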 Unmarked numbers belong to inactive results. Activity calls are given as the source filed them.

Columns and labels:
Test in all cases: NCI-60 one-dose screen, 48 h (100 = growth as untreated, 0 = no growth, -100 = all killed)
Conditions in all cases: 10 µM unless noted
HT29 colon = tested on: HT29 colon
SNB-75 CNS = tested on: SNB-75 CNS
PC-3 prostate = tested on: PC-3 prostate
SK-MEL-5 melanoma = tested on: SK-MEL-5 melanoma
UACC-62 melanoma = tested on: UACC-62 melanoma
LOX IMVI melanoma = tested on: LOX IMVI melanoma
SK-MEL-28 melanoma = tested on: SK-MEL-28 melanoma
SK-MEL-2 melanoma = tested on: SK-MEL-2 melanoma
U251 CNS = tested on: U251 CNS
SNB-19 CNS = tested on: SNB-19 CNS

SMILES | growth (HT29 colon) | growth (SNB-75 CNS) | growth (PC-3 prostate) | growth (SK-MEL-5 melanoma) | growth (UACC-62 melanoma) | growth (LOX IMVI melanoma) | growth (SK-MEL-28 melanoma) | growth (SK-MEL-2 melanoma) | growth (U251 CNS) | growth (SNB-19 CNS)
CCc1[nH]nc(-c2ccc(OC)cc2)c1-c1ccccc1OCCN(CC)CC | 85.9% | 60.4% | 76% | 85.2% | 106% | 80.2% | 107% | 95.5% | – | –
Nc1ccc(C2=Nc3cccc4cccc(c34)S2)cc1 | 98.5% | 71.4% | – | 88.9% | 79.8% | 91.8% | – | 87.5% | 91.8% | –
O=C(Nc1ccc(Cl)cc1)Nc1ccc(Nc2nncc3ccccc23)cc1 | 32.4% | 46.3% | 1.46% (active) | 7.12% (active) | 13.4% | 33.6% | 44.1% | 18.9% | – | –
O=C(Nc1ccc(Cl)cc1Cl)Nc1ccc(-c2cccnc2)cc1N1CCC(CO)CC1 | 28% | 39.4% | 16.6% | 27.4% | 26% | 37.7% | 46.6% | 34.9% | 29.8% | –
O=C1C[C@@H]2/C(=C(O)\C=C\c3ccccc3)C(=O)C=C[C@@H]2O1 | -53.2% (active) | – | 37.8% | 39.7% | -50.7% (active) | -68% (active) | -23.7% (active) | -35% (active) | 1.95% (active) | 58.7%
c1ccc(N2CCN(c3nncc4ccccc34)CC2)nc1 | 98.2% | 105% | 101% | 97.5% | 99.6% | 97.5% | – | 103% | 96.9% | –
ClC1=C(Cl)C(Cl)=C(Cl)C1=C/C=C/c1ccccc1 | 7.03% (active) | 19.8% | – | -97.3% (active) | -83.6% (active) | -91.6% (active) | -74.1% (active) | – | -93.3% (active) | –
O=c1[nH]c(Cl)nc2c1cnn2-c1ccccc1 | 64.4% | 82.9% | 76.6% | 96.5% | 67.6% | 71.7% | 70.7% | 103% | 100% | –
O=C(CN1CCCCC1)Sc1nnc2sc3ccccc3n12 | 118% | 74.6% | 93% | 99.2% | 107% | 103% | – | 109% | 98.5% | –
CCC(C)(C)C(=O)O[C@H]1C[C@@H](C)C=C2C=C[C@H](C)[C@H](CC[C@@H]3C[C@@H](O)CC(=O)O3)[C@H]21 | 76.9% | 13.7% | 33.9% | – | – | -16.2% (active) | 62.3% | 26.3% | – | –
CC(=O)Oc1ccc(C2OC(c3ccc4ccccc4c3OC(C)=O)=NN2C(C)=O)c(OC(C)=O)c1 (stereo not given) | 27.2% | – | 24.5% | -9.16% (active) | -11.8% (active) | 4.67% (active) | 37.9% | 13% | 13.2% | 36.9%
COc1ccc2c(c1)C(=O)c1c-2c(=O)n(CCCCCCC(=O)NO)c2ccccc12 | 3.51% (active) | 29.7% | -8.27% (active) | – | -55.5% (active) | -82% (active) | -18% (active) | 10.4% | -58.8% (active) | –
C=C(C[C@](O)(C(=O)/C=C/c1ccc(Cl)cc1)C(=O)OC)c1ccccc1 | 16.4% | 75.7% | 65.4% | 76% | 53.8% | -72.4% (active) | 95.4% | 102% | 28.6% | –
Cc1nnc(Nc2ccc(NC(=O)Nc3ccc(Cl)cc3)cc2)c2ccccc12 | 2.24% (active) | 68.1% | 22.8% | 52.3% | -34.4% (active) | -27.3% (active) | -11.9% (active) | 44% | – | –
O=C(CCc1nnc2sc(-c3ccc(Cl)cc3Cl)nn12)c1nc2ccccc2[nH]1 | – | -45.8% (active) | -38.5% (active) | -70.2% (active) | -85.1% (active) | -58% (active) | -60.1% (active) | -68.9% (active) | -83.1% (active) | 7.75% (active)
COc1ccc(C2CC(c3ccc(OC)c(OC)c3)=NN2C(=O)c2cc(OC)c(OC)c(OC)c2)cc1 (stereo not given) | -1.1% (active) | – | 30.5% | – | 41.9% | 36.1% | 70.5% | 12.6% | 26% | 38.9%

SMILES | growth (HT29 colon) | growth (SNB-75 CNS) | growth (PC-3 prostate) | growth (SK-MEL-5 melanoma) | growth (UACC-62 melanoma) | growth (LOX IMVI melanoma) | growth (SK-MEL-28 melanoma) | growth (SK-MEL-2 melanoma) | growth (U251 CNS) | growth (SNB-19 CNS)
Cc1ccc2c(c1)O/C(=C\c1ccc([N+](=O)[O-])o1)C2=O | – | 84.3% | -61.2% (active) | 76.9% | 51.5% | 4.66% (active) | 83.3% | 79.2% | 68.3% | 93.4%
COc1cc(C2CC(c3ccc(C)cc3)=NN2C(C)=O)ccc1Oc1ccnc2cc(Cl)ccc12 (stereo not given) | 77.1% | – | 67.9% | 91.1% | 72.5% | 65.6% | 108% | – | – | 58.1%
COc1ccc(C2CC(c3cccc(Nc4ccnc5cc(Cl)ccc45)c3)=NN2C=O)cc1 (stereo not given) | -55.8% (active) | – | – | 14% | 36% | 31.7% | 62.4% | -9.66% (active) | 16.5% | 42.3%
COc1ccc2c(c1)[nH]c(=O)c1c3cc(OC)c(OC)cc3cn21 | – | 72% | -90.8% (active) | -6.64% (active) | 48.9% | 9.3% (active) | 61.1% | – | -22.4% (active) | 31.3%
Cc1cc([N+](=O)[O-])c(C)cc1C(=O)O | 104% | – | 99% | – | 100% | 103% | 110% | 114% | 109% | 101%
COc1cccc2c1C(=O)c1c(O)c3c(c(O)c1C2=O)C[C@@](O)(/C(C)=N/NC(=O)c1cccc([N+](=O)[O-])c1)C[C@@H]3OC1CC(N)C(O)C(C)O1 (stereo not given in full) | – | -34.2% (active) | -35% (active) | -100% (active) | -93.9% (active) | -33.3% (active) | -66.7% (active) | -73.6% (active) | -29% (active) | -20.8% (active)
COc1ccc(-c2cncn2-c2ccc(-c3nc4cc(OC)c(OC)c(OC)c4s3)cc2)cc1N | 43.7% | – | 30.1% | 26.9% | 53.7% | 62.4% | 78.5% | 7.6% (active) | 56.3% | 72.1%
CCCn1cnc2c1c(=O)n(CCCCC(C)=O)c(=O)n2C | 95.8% | – | 99.2% | 104% | – | 98.2% | 114% | 108% | 95.5% | 120%
COc1ccc(C2CC(c3ccc(OC)c(OC)c3)=NN2C(=O)c2cc(OC)c(OC)c(OC)c2)c(OC)c1 (stereo not given) | 59.9% | – | 64.3% | 42% | 58% | 56.6% | – | 68.2% | 80.6% | 91.8%
COc1ccc(C2=NN(C(=O)c3cc(OC)c(OC)c(OC)c3)C(c3ccc(C#N)cc3)C2)cc1OC (stereo not given) | -8.4% (active) | – | 31.4% | 17.7% | 43.6% | 33.6% | 65.3% | 35.6% | 21.5% | –
COC(=O)C[C@@H]1CC=CC(=O)/C1=C(O)/C=C/c1ccccc1 | -65.3% (active) | – | 3.43% (active) | -97.8% (active) | -67.5% (active) | -93.3% (active) | -35.5% (active) | -22% (active) | -67.4% (active) | 2.77% (active)
O=C(NN(C(=O)c1ccccc1)c1cccs1)c1ccccc1 | – | 90.7% | 83.4% | 101% | 88.1% | 93.7% | 115% | – | 111% | 100%
CCCCCCCCCCSc1ncnc2nc[nH]c12 | 90.9% | – | 79.8% | 56.4% | 69.9% | 56.3% | 116% | 101% | 68.8% | 74.7%
Cc1cc(Cl)ccc1Nc1nc(C(F)(F)F)ccc1C(=O)NCC(=O)N/N=C/c1c(Cl)cccc1Cl | – | 97.7% | -16.1% (active) | 70.5% | 63% | 56.3% | 85.7% | 98.2% | 67.7% | 90.5%
Clc1nc(Cl)c2ncn(-c3ccccc3)c2n1 | 43.4% | – | 95.7% | 78.6% | 69% | 0.438% (active) | – | 17.8% | 42.7% | 103%
